Reference: PubChem BioAssay (EPA / NIEHS)
Values joined by “and” are separate entries in the source; they are usually repeats but may differ in a detail not shown here. Identical values can stand only once. Inconclusive results are not listed. A structure can be active in one record and inactive in another. Active and inactive are the calls of the source. How the source made its calls, unless noted: active means hit-call score of the fitted dose curve at least 0.9, where 1 is the maximum; inactive means score below 0.9.

How the values were obtained:
[1] = ATG_PBREM_CIS: Attagene CIS-FACTORIAL HepG2 Assay for human Phenobarbital-responsive Enhancer Module (PBREM) (AID 2282955); conditions: HepG2 PBREM cis-reporter, Attagene multiplexed transcription; actives raise or lower the signal
Summary of the method: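 HepG2, transient MRTU transfection, 24 h dosing; RNA → oligo(dT) RT → PCR → 6-FAM extension → HpaI → CE. Bidirectional fit vs DMSO.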

[2] = target: Paired box protein Pax-6 (Homo sapiens) (UniProt P26367); assay: ATG_Pax6_CIS: Attagene CIS-FACTORIAL HepG2 Assay for human Paired Box 6 (PAX6) (AID 2282956); conditions: HepG2 CIS-FACTORIAL PAX6 reporter transcription, RNA readout; actives raise or lower the signal
Summary of the method: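 Fluorescent RT-PCR products separated by capillary electrophoresis report PAX6-linked promoter mRNA in HepG2 cells 24 h post-dose. Curves fitted bidirectionally, DMSO as negative control.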

[3] = ATG_PXRE_CIS: Attagene CIS-FACTORIAL HepG2 Assay for human Pregnane X Receptor Element (PXRE) (AID 2282957); conditions: HepG2 Attagene CIS-FACTORIAL PXRE reporter, mRNA; actives raise or lower the signal
Summary of the method: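 Endogenous transcription factor activity in HepG2 was gauged through induction of reporter mRNA driven by a cis-regulating promoter element, sampled 24 h post-treatment. Activity was fitted in both directions against DMSO negative control.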

[4] = ATG_PPRE_CIS: Attagene CIS-FACTORIAL HepG2 Assay for human Peroxisome Proliferator-activated Response Element (PPRE) (AID 2282958); conditions: HepG2 PPRE cis-element reporter, Attagene transcription factor profiling; actives raise or lower the signal
Summary of the method: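 Transcript-level reporter induction in transfected HepG2 cells after 24 h chemical exposure, quantified by fluorescence from RT-PCR products separated by capillary electrophoresis.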

[5] = ATG_RORE_CIS: Attagene CIS-FACTORIAL HepG2 Assay for human RAR-related Orphan Receptor Element (RORE) (AID 2282959); conditions: HepG2 Attagene cis-factorial RORE reporter, mRNA; actives raise or lower the signal
Summary of the method: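 Multiplexed reporter assay measuring mRNA induction from a cis promoter element in transiently transfected HepG2 cells after 24 h treatment. Detection via RT-PCR and capillary electrophoresis fluorescence; DMSO serves as baseline.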

[6] = ATG_Sox_CIS: Attagene CIS-FACTORIAL HepG2 Assay for human SRY-box transcription factor (SOX) (AID 2282960); conditions: HepG2 Attagene cis-factorial SOX reporter, mRNA; actives raise or lower the signal
Summary of the method: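 Cells were transfected with reporter constructs under cis-regulatory promoters, then exposed to chemicals for 24 h. Reporter transcripts were quantified by fluorescence after RT-PCR and capillary electrophoresis; activity was fitted in both directions against DMSO.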

[7] = target: Transcription factor Sp1 (Homo sapiens) (UniProt P08047); assay: ATG_Sp1_CIS: Attagene CIS-FACTORIAL HepG2 Assay for human Specificity Protein 1 (Sp1) (AID 2282961); conditions: HepG2 Sp1 cis-reporter transcription, actives raise or lower the signal
Summary of the method: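 Measures mRNA induction of an Sp1-linked reporter in HepG2 cells 24 h post-dosing. Multiplexed reporters read by RT-PCR and capillary electrophoresis; DMSO serves as negative control and baseline.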

[8] = ATG_SREBP_CIS: Attagene CIS-FACTORIAL HepG2 Assay for human Sterol Regulatory Element Binding (SREBP) (AID 2282962); conditions: HepG2 Attagene cis-factorial SREBP reporter, mRNA; actives raise or lower the signal
Summary of the method: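 Endogenous factor activity is measured in HepG2 through multiplexed reporter units under cis-element control. Following a 24 h incubation, reporter transcripts are reverse-transcribed, PCR-amplified and sized by capillary electrophoresis; activity is fitted in both directions relative to DMSO.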

[9] = target: Signal transducer and activator of transcription 3 (Homo sapiens) (UniProt P40763); assay: ATG_STAT3_CIS: Attagene CIS-FACTORIAL HepG2 Assay for human Signal Transducer and Activator of Transcription 3 (STAT3) (AID 2282963); conditions: HepG2, Attagene cis-factorial STAT3 reporter transcription; actives raise or lower the signal
Summary of the method: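 Fluorescence intensity of 6-FAM-labelled reporter fragments, separated by capillary electrophoresis after RT-PCR, gave the signal. Cells were HepG2 transfected with cis-element reporter units and treated 24 h; fitting was bidirectional relative to DMSO.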

[10] = ATG_TA_CIS: Attagene CIS-FACTORIAL HepG2 Assay for human TA Basal Promoter (AID 2282964); conditions: HepG2 Attagene CIS-factorial TA basal promoter reporter; actives raise or lower the signal
Summary of the method: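 Steps: transfect HepG2 with MRTUs; dose 24 h; isolate RNA, DNase-treat, reverse-transcribe; PCR and FAM-label reporter cDNA; digest with HpaI 2h at 37 C; run capillary electrophoresis. Activity fitted both directions against DMSO.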

[11] = ATG_TCF_b_cat_CIS: Attagene CIS-FACTORIAL HepG2 Assay for human T-Cell-Factor with beta-catenin (TCF/b-cat) (AID 2282965); conditions: HepG2 TCF/beta-catenin cis-reporter transcription, actives raise or lower the signal
Summary of the method: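 HepG2, transient MRTU transfection, cis-element-driven reporters (endogenous TFs). 24 h compound exposure. Readout: reporter mRNA by RT-PCR + 6-FAM primer extension, HpaI digest, capillary electrophoresis. Gain/loss fit vs DMSO baseline.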

[12] = ATG_TAL_CIS: Attagene CIS-FACTORIAL HepG2 Assay for human TAL Basal Promoter (AID 2282966); conditions: HepG2 Attagene cis-factorial TAL promoter reporter; actives raise or lower the signal;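 further: background control endpoint measuring basal TAL promoter reporter mRNA not a specific factor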
Summary of the method: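 Endogenous transcription-factor activity is sensed in HepG2 cells through transfected cis-promoter reporter constructs. After 24 h dosing, reporter transcripts are quantified by RT-PCR and capillary electrophoresis. Gain or loss of signal is fitted relative to DMSO.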

[13] = ATG_TGFb_CIS: Attagene CIS-FACTORIAL HepG2 Assay for human Transforming Growth Factor (TGF) (AID 2282967); conditions: HepG2 Attagene CIS TGFb reporter, mRNA transcription; actives raise or lower the signal
Summary of the method: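 Cells were dosed for 24 hours, after which total RNA was reverse-transcribed and reporter sequences amplified, labeled and sized by capillary electrophoresis. Activity was fitted in both directions against DMSO.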

[14] = ATG_VDRE_CIS: Attagene CIS-FACTORIAL HepG2 Assay for human Vitamin D Receptor Element (VDRE) (AID 2282968); conditions: HepG2 VDRE cis-reporter transcription, actives raise or lower the signal
Summary of the method: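 Compounds were applied for 24 h to HepG2 cells transfected with promoter-regulated reporter units. Total RNA was reverse-transcribed, and reporter amplicons were fluorescently labelled and sized by capillary electrophoresis.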

[15] = target: Steroid hormone receptor ERR1 (Homo sapiens) (UniProt P11474); assay: ATG_ERRa_TRANS: Attagene TRANS-FACTORIAL HepG2 Assay for human Estrogen-Related Receptor alpha (ERRa) (AID 2282971; active means hit-call score of the fitted dose curve at least 0.9, where 1 is the maximum); conditions: HepG2 Attagene TRANS reporter, ERRa transactivation
Summary of the method: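 HepG2 cells were transiently transfected with multiple GAL4-UAS reporter units, then dosed with compound for 24 h. Total RNA was reverse-transcribed, reporter cDNA PCR-amplified and fluorescently labelled, and fragments resolved by capillary electrophoresis; induction was compared with DMSO.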

[16] = target: X-box-binding protein 1 (Homo sapiens) (UniProt P17861); assay: ATG_Xbp1_CIS: Attagene CIS-FACTORIAL HepG2 Assay for human X-box Binding Protein 1 (XBP1) (AID 2282972); conditions: HepG2 XBP1 cis-element reporter, Attagene multiplex; actives raise or lower the signal
Summary of the method: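 Multiplexed cis-reporter readout in transfected HepG2 liver cells. Exposure lasted 24 hours. Activity in either direction was fitted against DMSO as negative control and baseline.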

[17] = ATG_M_19_TRANS: Attagene TRANS-FACTORIAL HepG2 Assay for M19 Transcription Factor (Internal Marker) (AID 2282974; active means hit-call score of the fitted dose curve at least 0.9, where 1 is the maximum); conditions: HepG2 Attagene TRANS-FACTORIAL M19 internal marker reporter
Summary of the method: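 After transfection of HepG2 with GAL4-UAS-driven reporter constructs, cells are dosed for 24 h. Total RNA is reverse-transcribed, reporter sequences PCR-amplified and labelled, then HpaI-digested and sized by capillary electrophoresis.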

[18] = ATG_GAL4_TRANS: Attagene TRANS-FACTORIAL HepG2 Assay for GAL4 (Internal Marker) (AID 2282976; active means hit-call score of the fitted dose curve at least 0.9, where 1 is the maximum); conditions: HepG2 Attagene TRANS GAL4 internal marker reporter
Summary of the method: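 Fluorescence from capillary electrophoresis of labelled RT-PCR products quantifies reporter mRNA induction after 24 h dosing of HepG2 cells carrying transfected GAL4-UAS reporter transcription units. Vehicle DMSO serves as baseline.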

[19] = target: Nuclear receptor subfamily 1 group I member 3 (Homo sapiens) (UniProt Q14994); assay: ATG_CAR_TRANS: Attagene TRANS-FACTORIAL HepG2 Assay for human Constitutive Androstane Receptor (CAR) (AID 2282969; active means hit-call score of the fitted dose curve at least 0.9, where 1 is the maximum;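 further: activators raise reporter mRNA above DMSO so AC50 marks induction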); conditions: HepG2 Attagene TRANS-FACTORIAL CAR reporter
Summary of the method: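 Transiently transfected HepG2, multiplex TRANS reporters (CAR-Gal4 chimera driving GAL4-UAS reporter). 24 h dosing. Readout: reporter transcript by RT-PCR + capillary electrophoresis, fluorescence intensity; positive direction vs DMSO.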

[20] = target: Estrogen receptor (Homo sapiens) (UniProt P03372); assay: ATG_ERa_TRANS: Attagene TRANS-FACTORIAL HepG2 Assay for human Estrogen Receptor alpha (ERa) (AID 2282970; active means hit-call score of the fitted dose curve at least 0.9, where 1 is the maximum); conditions: HepG2 Attagene TRANS ERa GAL4 reporter, mRNA
Summary of the method: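 Transfected HepG2 cells carrying GAL4-UAS-driven reporter units were dosed for 24 hours. Total RNA was reverse-transcribed, reporter sequences PCR-amplified, FAM-labelled, HpaI-digested and resolved by capillary electrophoresis. Increases over DMSO control defined activity.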

Measured: AC50

Sequence of Signal transducer and activator of transcription 3 (Homo sapiens) (P40763 whole entry, looked up, the tested form may be a part): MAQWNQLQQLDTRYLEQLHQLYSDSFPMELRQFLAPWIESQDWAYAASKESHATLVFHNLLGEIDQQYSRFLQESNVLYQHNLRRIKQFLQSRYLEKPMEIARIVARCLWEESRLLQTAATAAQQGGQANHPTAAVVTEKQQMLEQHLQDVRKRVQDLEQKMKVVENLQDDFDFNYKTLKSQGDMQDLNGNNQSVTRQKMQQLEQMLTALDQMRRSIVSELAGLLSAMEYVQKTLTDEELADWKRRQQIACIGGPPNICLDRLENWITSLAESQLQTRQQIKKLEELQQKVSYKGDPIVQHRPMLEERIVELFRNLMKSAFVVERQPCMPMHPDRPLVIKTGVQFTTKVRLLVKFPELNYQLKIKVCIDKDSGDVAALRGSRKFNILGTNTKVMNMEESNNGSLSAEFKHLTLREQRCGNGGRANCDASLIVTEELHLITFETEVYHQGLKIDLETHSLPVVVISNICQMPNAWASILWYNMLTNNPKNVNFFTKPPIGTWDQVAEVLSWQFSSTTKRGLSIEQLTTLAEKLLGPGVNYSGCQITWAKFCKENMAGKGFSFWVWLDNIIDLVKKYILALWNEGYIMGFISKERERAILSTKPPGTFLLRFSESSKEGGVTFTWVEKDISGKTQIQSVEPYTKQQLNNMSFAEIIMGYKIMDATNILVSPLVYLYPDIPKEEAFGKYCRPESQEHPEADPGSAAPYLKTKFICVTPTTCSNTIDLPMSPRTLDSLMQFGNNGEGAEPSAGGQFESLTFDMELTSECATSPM
Sequence of Paired box protein Pax-6 (Homo sapiens) (P26367 whole entry, looked up): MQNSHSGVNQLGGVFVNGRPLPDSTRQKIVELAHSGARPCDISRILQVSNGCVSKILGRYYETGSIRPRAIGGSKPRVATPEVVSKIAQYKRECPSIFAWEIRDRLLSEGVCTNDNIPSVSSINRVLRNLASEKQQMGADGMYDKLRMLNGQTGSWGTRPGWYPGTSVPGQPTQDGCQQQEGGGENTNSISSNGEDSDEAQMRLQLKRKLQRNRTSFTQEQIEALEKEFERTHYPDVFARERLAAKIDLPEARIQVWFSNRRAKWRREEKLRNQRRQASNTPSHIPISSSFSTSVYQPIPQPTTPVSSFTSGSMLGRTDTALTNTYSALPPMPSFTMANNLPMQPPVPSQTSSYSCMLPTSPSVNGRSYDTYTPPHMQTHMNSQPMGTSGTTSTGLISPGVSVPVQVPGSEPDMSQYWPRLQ
Sequence of Transcription factor Sp1 (Homo sapiens) (P08047 whole entry, looked up): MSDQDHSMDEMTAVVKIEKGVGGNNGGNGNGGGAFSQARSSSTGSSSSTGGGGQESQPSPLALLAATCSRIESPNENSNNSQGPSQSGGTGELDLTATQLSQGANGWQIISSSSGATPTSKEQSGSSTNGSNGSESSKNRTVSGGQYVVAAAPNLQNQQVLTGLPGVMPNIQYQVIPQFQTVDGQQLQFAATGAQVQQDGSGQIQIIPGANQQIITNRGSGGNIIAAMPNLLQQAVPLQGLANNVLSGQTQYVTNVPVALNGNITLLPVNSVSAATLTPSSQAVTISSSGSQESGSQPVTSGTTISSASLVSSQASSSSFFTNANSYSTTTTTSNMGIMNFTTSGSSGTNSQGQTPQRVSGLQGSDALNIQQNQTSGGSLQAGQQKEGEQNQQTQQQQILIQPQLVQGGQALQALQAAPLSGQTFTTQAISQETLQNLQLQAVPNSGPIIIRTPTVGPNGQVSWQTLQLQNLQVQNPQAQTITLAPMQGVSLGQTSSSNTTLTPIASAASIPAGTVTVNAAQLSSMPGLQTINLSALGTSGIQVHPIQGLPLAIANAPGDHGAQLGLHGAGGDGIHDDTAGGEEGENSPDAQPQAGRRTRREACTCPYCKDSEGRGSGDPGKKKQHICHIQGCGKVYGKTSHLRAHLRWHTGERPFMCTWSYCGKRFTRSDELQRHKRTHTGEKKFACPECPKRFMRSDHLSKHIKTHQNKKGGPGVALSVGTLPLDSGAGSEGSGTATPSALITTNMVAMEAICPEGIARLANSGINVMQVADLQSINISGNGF
Sequence of Estrogen receptor (Homo sapiens) (P03372 whole entry, looked up, the tested form may be a part): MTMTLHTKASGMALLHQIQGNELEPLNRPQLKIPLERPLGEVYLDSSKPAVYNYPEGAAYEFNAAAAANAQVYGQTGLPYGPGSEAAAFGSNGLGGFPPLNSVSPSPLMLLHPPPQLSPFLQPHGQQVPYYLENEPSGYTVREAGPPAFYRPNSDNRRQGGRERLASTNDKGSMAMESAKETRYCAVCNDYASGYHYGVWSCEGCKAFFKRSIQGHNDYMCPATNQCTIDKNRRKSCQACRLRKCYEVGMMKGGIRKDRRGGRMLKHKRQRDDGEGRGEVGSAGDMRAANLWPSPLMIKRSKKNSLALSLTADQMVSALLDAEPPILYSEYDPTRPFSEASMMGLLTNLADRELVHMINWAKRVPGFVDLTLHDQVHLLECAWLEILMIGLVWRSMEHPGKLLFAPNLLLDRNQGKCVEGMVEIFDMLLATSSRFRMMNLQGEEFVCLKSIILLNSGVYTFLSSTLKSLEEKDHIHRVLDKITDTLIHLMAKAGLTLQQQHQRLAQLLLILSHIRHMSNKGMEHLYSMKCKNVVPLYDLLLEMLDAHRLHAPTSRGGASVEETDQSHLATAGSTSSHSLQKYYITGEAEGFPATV
Sequence of X-box-binding protein 1 (Homo sapiens) (P17861 whole entry, looked up): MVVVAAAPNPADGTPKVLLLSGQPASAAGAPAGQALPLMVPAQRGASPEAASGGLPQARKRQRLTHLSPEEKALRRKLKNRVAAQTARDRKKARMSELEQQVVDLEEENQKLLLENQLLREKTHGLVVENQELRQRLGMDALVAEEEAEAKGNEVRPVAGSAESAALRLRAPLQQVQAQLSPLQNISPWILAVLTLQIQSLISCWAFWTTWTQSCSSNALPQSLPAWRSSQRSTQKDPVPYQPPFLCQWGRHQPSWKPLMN
Sequence of Nuclear receptor subfamily 1 group I member 3 (Homo sapiens) (Q14994 whole entry, looked up, the tested form may be a part): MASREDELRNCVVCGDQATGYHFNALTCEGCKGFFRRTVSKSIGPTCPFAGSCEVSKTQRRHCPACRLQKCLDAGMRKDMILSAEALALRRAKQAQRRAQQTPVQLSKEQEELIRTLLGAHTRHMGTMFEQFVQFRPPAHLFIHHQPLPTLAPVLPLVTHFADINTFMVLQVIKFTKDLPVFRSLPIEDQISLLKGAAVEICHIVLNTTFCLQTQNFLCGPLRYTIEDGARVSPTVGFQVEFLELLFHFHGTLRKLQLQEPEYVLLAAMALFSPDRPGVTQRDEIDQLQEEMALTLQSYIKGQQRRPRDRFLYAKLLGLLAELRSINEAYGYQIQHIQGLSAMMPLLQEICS
Sequence of Steroid hormone receptor ERR1 (Homo sapiens) (P11474 whole entry, looked up, the tested form may be a part): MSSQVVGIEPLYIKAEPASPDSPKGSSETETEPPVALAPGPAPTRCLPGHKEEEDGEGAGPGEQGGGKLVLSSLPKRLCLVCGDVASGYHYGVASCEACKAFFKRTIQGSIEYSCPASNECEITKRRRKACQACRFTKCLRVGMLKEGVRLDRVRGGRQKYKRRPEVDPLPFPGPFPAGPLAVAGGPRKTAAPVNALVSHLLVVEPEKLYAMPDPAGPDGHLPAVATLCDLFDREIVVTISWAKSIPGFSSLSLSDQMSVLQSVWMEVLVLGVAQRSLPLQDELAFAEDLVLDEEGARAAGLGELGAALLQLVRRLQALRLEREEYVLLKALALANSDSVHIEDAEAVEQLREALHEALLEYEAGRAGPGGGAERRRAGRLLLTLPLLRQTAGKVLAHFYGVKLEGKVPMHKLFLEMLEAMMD

COCC(C)OCC(C)O (configuration not stated)
not listed: [18] | [19] | [20]
inactive: all other assays above

CC(C)CCCCCCOC(=O)CCCCC(=O)OCCCCCCC(C)C
active: [3] 100 µM
not listed: [1] | [5] | [15] | [19] | [20]
inactive: all other assays above

C#C[C@]1(O)CC[C@H]2[C@@H]3CCC4=CC(=O)CC[C@@H]4[C@H]3CC[C@@]21C
active: [3] 26.9 µM [middle of 4 runs]
not listed: [14] | [15] | [18] | [20]
inactive: all other assays above

OCCC(F)(F)C(F)(F)C(F)(F)C(F)(F)C(F)(F)C(F)(F)C(F)(F)C(F)(F)F
active: [1] 52.5 µM and 222 µM | [2] 43.3 µM and 176 µM | [3] 52.1 µM and 98.7 µM | [5] 25.7 µM | [6] 33.4 µM and 150 µM | [7] 48.4 µM and 150 µM | [8] 222 µM | [11] 33.4 µM | [14] 25.8 µM and 150 µM | [20] 7.75 µM | [16] 48.2 µM and 112 µM
inactive: [5] | [8] | [9] | [10] | [11] | [12] | [13] | [19] | [20] | [17]

c1ccc2c(c1)Cc1ccccc1-2
active: [3] 72.4 µM | [20] 35.4 µM
not listed: [1] | [4] | [15] | [17] | [19]
inactive: all other assays above

COc1ccc([N+](=O)[O-])cc1N
not listed: [15] | [19]
inactive: all other assays above
